Results filed as inconclusive are left out. Active and inactive are the calls of the source. Calls follow the shape of the dose curve; as a rule, active = well fitted inhibition curve with a large enough effect; inconclusive = small, poorly fitted or top-dose-only effect; inactive = no such curve, though single readings can be large or run the other way.
assay: Acumen qHTS Assay for Inhibitors of the mTORC1 Signaling Pathway in MEF (Tsc2-/-, p53-/-) Cells: Hit Validation; conditions: Acumen imaging; activity change, negative = inhibition: at 37.3 µM (top of the series); also: nearly all actives have a fitted effect of over 65% in size
From the text: The mammalian target of rapamycin (mTOR) is an intracellular serine/threonine kinase Aberrant regulation of mTOR signaling plays a causative role in a number of human diseases, including cancer, benign tumors such as lymphangioleiomyomatosis (LAM) and Tuberous Sclerosis Complex (TSC), and metabolic diseases such as diabetes and obesity. This project aims to identify inhibitors of ribosomal protein S6 (rpS6) phosphorylation. The phosphorylation of rpS6 is a key event downstream of mTOR activation. The assay uses a phospho-specific antibody of phospho-rpS6 to detect inhibitors of mTOR activation. Mutations in the Tsc1 and Tsc2 genes are the underlying genetic lesions responsible for TSC, causing constitutive activation of the mTORC1 pathway and leading to profound effects on cell metabolism. Aberrant metabolism in cancer has recently received significant attention as a target to develop therapeutic agents in the treatment of cancer.1 As Tsc2-/- cells have lost the ability to respond to energy and growth factor deprivation, these cells are unable to properly down regulate cellular biosynthetic processes in response to metabolic stress, and are thus extremely sensitive to glucose deprivation-induced death.2 A central goal of this project is to explore the unique cell survival and metabolic properties of cells with Tsc1 or Tsc2 by screening for compounds that selectively target the Tsc2-/- MEFs by screening both Tsc2-/- and WT MEF cell lines. We hope to better understand these aspects of TSC physiology in order to exploit them for therapeutic benefit.
NIH Molecular Libraries Probe Production Centers Network [MLPCN]
NIH Chemical Genomics Center [NCGC]
Assay Submitter (PI): Blenis, John; Harvard University
For quantitative high throughput analysis of mTORC1 signaling, we developed a cell-based assay for immuno-fluorescence based detection of rpS6 phosphorylation on the Acumen Explorer that will be used a platform for the primary small molecule screen. Mouse embryonic fibroblasts (MEFs) are cultured in 1536-well plates using DMEM + 10% FBS. Twenty-four hrs after plating, test compounds (solubilized in DMSO) are delivered and incubated with the cells for 24 hrs at 37 degree Celsius. Following the incubation, media with compound is aspirated and the cells are fixed in 4% paraformaldehyde (PFA) containing PBS + 0.2% TX-100. Next, PFA is aspirated, cells are washed two times with PBS plus 0.2% TX-100 and the cells are blocked for 1 hr at room temperature (blocking buffer: LiCOR Blocking Buffer plus 0.2% TX-100). This is followed by aspiration and staining with Alexa-488 conjugated-phospho-rpS6 Ser235/236 antibody for 2 hours at room temperature (Cell Signaling Technology # 4803, 1:50 dilution in blocking buffer). Cells are washed two times with PBS plus 0.2% TX-100, and stained with 10 uM propidium iodide (PI) for 20-25 minutes for cell number measurement (1:500 dilution of Hoescht staining is also added for IN Cell imaging). The plates are scanned on the Acumen Explorer laser scanning instrument (TTP Labtech) using the 488nm laser for simultaneous excitation of the Alexa-488 and PI. […] Fluorescence emission from the PI stain is selected using a 575-640 nm band pass filter. The normalized phospho-S6 staining is calculated as the ratio of the integrated Alexa 488 intensity divided by the integrated PI intensity for the single concentration rapamycin control (7.5 nM) and DMSO columns. […] Inhibition of the pathway is defined based on the normalized phospho-S6 intensity in rapamycin treated cells. Active cells are defined as those with a normalized phospho-S6 staining above this threshold, and each treatment is reported as the % positive cells in the well, where thresholds are defined by selecting wells with the highest and lowest signal and differentiating between the % non-active and % active populations. In addition to the pathway specific phospho-S6 endpoint, the number of PI stained cells from the Acumen is recorded as a measure of cell viability. […]
Potency is read from the fitted curve at half-maximal effect.

**Q.** With `CC1=C(C(=O)Nc2ccc(C)cc2C)C(c2cc(Br)ccc2F)n2ncc(C(=O)Nc3ccc(C)cc3)c2N1` (stereo not given) as the compound, how does the Potency read?
**A.** Its Potency is 9.27 µM (active).

**Q.** With `CCOc1ccc(S(=O)(=O)N(C(=O)c2ccncc2)c2ccc3oc(C)c(C(=O)OC)c3c2)cc1` as the compound, how does the Potency read?
**A.** Its Potency is 3.69 µM (active).

**Q.** Which Potency does the source give for `Cc1cccc(-n2cnc3cc(C(=O)NC4CCCCCC4)ccc32)c1` here?
**A.** The Potency was 18.5 µM (active).

**Q.** Which Potency does the source give for `Cc1ccc(CN2C(=O)C(=O)c3cc(Br)cc(C)c32)cc1` here?
**A.** The Potency was 9.27 µM (active).

**Q.** With `CCCCN(CC)CCNC(=O)C1CCN(c2nnc(C)c3c(C)n(-c4ccc(C)cc4)nc23)CC1` as the compound, how does the activity change, negative = inhibition read?
**A.** The activity change, negative = inhibition was -14.5%.

**Q.** Which activity change, negative = inhibition does the source give for `CCOc1ccccc1NC(=O)c1cn(C2CCCC2)c(=O)c2c1c1ccccc1n2C` here?
**A.** The activity change, negative = inhibition was -10.9%.

**Q.** For `Cc1cccc(C)c1Nc1sc(C(=O)c2ccccc2)c(N)c1S(=O)(=O)c1ccccc1`, which Potency is on record?
**A.** Its Potency is 2.61 µM (active).

**Q.** Which Potency does the source give for `CCC(C)S(=O)(=O)c1oc(-c2ccc(F)cc2)nc1S(=O)(=O)c1ccc(F)cc1` (stereo not given) here?
**A.** Its Potency is 1.31 µM (active).

**Q.** Which activity change, negative = inhibition does the source give for `CCOc1ccccc1NC(=O)Cn1c(=O)n(CCC(=O)NCc2ccc3c(c2)OCO3)c(=O)c2ccccc21` here?
**A.** Its activity change, negative = inhibition is -23.6%.

**Q.** For `Cc1cc(C)cc(OCC(=O)Nc2cccc(-c3nc4ccccc4[nH]3)c2)c1`, which activity change, negative = inhibition is on record?
**A.** The activity change, negative = inhibition was -6.64%.

**Q.** With `Cn1ccc2c(OCC(=O)Nc3ccc(OC(F)(F)F)cc3)cccc2c1=O` as the compound, how does the Potency read?
**A.** The Potency was 16.5 µM (active).

**Q.** For `CCc1ccc(NC(=O)Cn2c(=O)n(-c3ccc(OC)cc3)c(=O)c3ccc(C(=O)NCc4ccc(C)cc4)cc32)cc1`, which Potency is on record?
**A.** The Potency was 4.65 µM (active).

**Q.** Which activity change, negative = inhibition does the source give for `O=C(CN(CCc1ccccc1)S(=O)(=O)c1ccccc1)NCc1ccc(Cl)cc1` here?
**A.** Its activity change, negative = inhibition is -3.71%.

**Q.** Which Potency does the source give for `COc1ccc(S(=O)(=O)NCCc2csc3nc(-c4ccc(Cl)cc4)nn23)cc1C` here?
**A.** Its Potency is 11.7 µM (active).

**Q.** With `Cc1nc2nncn2c(NCc2ccc(Cl)cc2)c1C` as the compound, how does the Potency read?
**A.** The Potency was 4.14 µM (active).

**Q.** With `NS(=O)(=O)c1cc(C(=O)O)c(NCc2ccco2)cc1Cl` as the compound, how does the activity change, negative = inhibition read?
**A.** The activity change, negative = inhibition was 34.6%.

**Q.** For `CCOC(=O)c1ccc(NC(=O)c2nc(S(=O)(=O)Cc3ccccc3)ncc2Cl)cc1`, which Potency is on record?
**A.** Its Potency is 4.65 µM (active).

**Q.** With `CCC(=O)C1=C(c2ccc(Cl)cc2)N(C(=O)CC)n2c(C)nnc2S1` as the compound, how does the activity change, negative = inhibition read?
**A.** Its activity change, negative = inhibition is -10.3%.

**Q.** Which activity change, negative = inhibition does the source give for `COc1ccc(S(=O)(=O)N(CCc2ccccc2)CC(=O)Nc2cccc(OC)c2)cc1` here?
**A.** The activity change, negative = inhibition was -19.2%.

**Q.** Which Potency does the source give for `Cc1ccc(C)c(Cn2c3ccccc3c3cnn(CC(=O)NC(C)CCc4ccccc4)c(=O)c32)c1` (stereo not given) here?
**A.** Its Potency is 7.36 µM (active).

**Q.** With `COC(=O)c1ccccc1NC(=O)CCS(=O)(=O)c1nc(-c2ccc3c(c2)OCO3)cc(C(F)(F)F)n1` as the compound, how does the activity change, negative = inhibition read?
**A.** The activity change, negative = inhibition was -88.3%.

**Q.** For `Cc1nc2nncn2c(NCc2ccc(F)cc2)c1C`, which activity change, negative = inhibition is on record?
**A.** The activity change, negative = inhibition was -42.2%.

**Q.** Which activity change, negative = inhibition does the source give for `COc1cc(C(=O)CC2(O)C(=O)N(Cc3ccccc3Cl)c3ccccc32)cc(OC)c1OC` (stereo not given) here?
**A.** The activity change, negative = inhibition was -2.03%.

**Q.** For `COc1ccc(-n2ncc3c(NCCCOC(C)C)ncnc32)cc1`, which activity change, negative = inhibition is on record?
**A.** The activity change, negative = inhibition was 1.17%.

**Q.** For `CN(C)c1ccc(Nc2nc3ccccc3n3nnnc23)cc1`, which activity change, negative = inhibition is on record?
**A.** The activity change, negative = inhibition was -10%.

**Q.** For `COc1ccc(Cl)cc1NC(=O)CCCS(=O)(=O)c1nc(-c2ccc(OC)c(OC)c2)cc(C(F)(F)F)n1`, which Potency is on record?
**A.** Its Potency is 10.4 µM (active).

**Q.** Which activity change, negative = inhibition does the source give for `Cc1nn(C(C)C(=O)NC2CCC(C)CC2)c(=O)c2c1sc1ccccc12` (stereo not given) here?
**A.** The activity change, negative = inhibition was -5.69%.

**Q.** Which activity change, negative = inhibition does the source give for `COc1cc2ncnc(Nc3ccc(F)c(Cl)c3)c2cc1OCCCN1CCOCC1` here?
**A.** The activity change, negative = inhibition was -7.44%.

**Q.** With `Cc1ccc(OCC(O)Cn2c(=N)n(CCN3CCCCC3)c3ccccc32)cc1` (stereo not given) as the compound, how does the Potency read?
**A.** Its Potency is 10.4 µM (active).

**Q.** With `CCN1CCOC(=O)C1CC(=O)Nc1cc(C)ccc1OC` (stereo not given) as the compound, how does the Potency read?
**A.** The Potency was 10.4 µM (active).

**Q.** Which activity change, negative = inhibition does the source give for `COc1ccc(-c2nc(S(=O)(=O)c3ccc(Cl)cc3)c(N3CCCCCC3)o2)cc1` here?
**A.** Its activity change, negative = inhibition is 2.12%.

**Q.** Which activity change, negative = inhibition does the source give for `Cc1cc(C)c(-c2n[nH]c3c2C(c2ccccc2F)N(Cc2ccco2)C3=O)c(O)c1` (stereo not given) here?
**A.** Its activity change, negative = inhibition is 2.41%.

**Q.** For `CC(C(=O)NCc1cccc(Br)c1)n1ncn2cccc2c1=O` (stereo not given), which activity change, negative = inhibition is on record?
**A.** The activity change, negative = inhibition was 1.66%.

**Q.** With `COc1ccc(NC(=O)CCS(=O)(=O)c2nc(-c3cccs3)cc(C(F)(F)F)n2)cc1OC` as the compound, how does the activity change, negative = inhibition read?
**A.** Its activity change, negative = inhibition is -87.3%.

**Q.** Which activity change, negative = inhibition does the source give for `CCOC(=O)c1c(NC(=O)c2cc(CC)on2)sc(C(C)=O)c1C` here?
**A.** The activity change, negative = inhibition was 12%.

**Q.** Which activity change, negative = inhibition does the source give for `COc1ccc(OCC(=O)Nc2ccc3nn(-c4ccc(OC)cc4)nc3c2)cc1` here?
**A.** Its activity change, negative = inhibition is 11.1%.

**Q.** Which Potency does the source give for `CCN(CC)CCOC(=O)c1ccc(NC(=O)c2nn(-c3ccc(C)cc3)c(=O)c3c2c2ccccc2n3C)cc1` here?
**A.** The Potency was 4.14 µM (active).

**Q.** Which Potency does the source give for `Cc1ccc(C(=O)CC2(O)C(=O)N(Cc3ccccc3)c3ccc(Br)cc32)cc1` (stereo not given) here?
**A.** Its Potency is 11.7 µM (active).

**Q.** With `COc1cc(Br)ccc1C1C(C(=O)Nc2ccc(C)cc2C)=C(C)Nc2nnnn21` (stereo not given) as the compound, how does the activity change, negative = inhibition read?
**A.** The activity change, negative = inhibition was -23.7%.

**Q.** With `COc1cccc(-c2oc3ccc(C)cc3c(=O)c2O)c1` as the compound, how does the activity change, negative = inhibition read?
**A.** Its activity change, negative = inhibition is -44.4%.

— PubChem BioAssay AID651784 (National Center for Advancing Translational Sciences (NCATS), 2012)
